Reference: PubChem BioAssay AID1159580 (chemical genetic matrix, 2015)
About 2,000 (36%) of roughly 5,500 compounds were called active. Not shown: some 18% with an inconclusive outcome. Rule as the data show it: active = normalized growth mostly below about 0.91 (no sharp cut-off); inconclusive = no clear call, values can overlap the other calls; inactive = mostly above about 0.92. Some of the results follow.

Test: chemical genetic growth profiling, strain panel (AID 1159580);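 also: tested at 20 µM; growth read once vehicle control cultures reached saturation at 30 °C; 1 = growth at the plate median or of vehicle wells; lower values mean less growth of the strain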
Conditions: growth OD

Measured: normalized growth

CC12CCC(C1)C(C)(C)C2NC(=O)c1cccs1 (centres undefined)
inactive: S. cerevisiae deletion strains, locus YAL013W, strain DEP1, stronger effect = lower value 0.976 | S. cerevisiae deletion strains, locus YBR229C, strain ROT2, stronger effect = lower value 1.01 | S. cerevisiae deletion strains, locus YDL101C, strain DUN1, stronger effect = lower value 0.995 | S. cerevisiae deletion strains, locus YDL134C, strain PPH21, stronger effect = lower value 0.991 | S. cerevisiae deletion strains, locus YDR150W, strain NUM1, stronger effect = lower value 0.907 | S. cerevisiae deletion strains, locus YEL061C, strain CIN8, stronger effect = lower value 1.02 | S. cerevisiae deletion strains, locus YGR078C, strain PAC10, stronger effect = lower value 0.98 | S. cerevisiae deletion strains, locus YHR030C, strain SLT2, stronger effect = lower value 0.848 | S. cerevisiae deletion strains, locus YHR087W, strain rtc3, stronger effect = lower value 0.983 | S. cerevisiae deletion strains, locus YJL187C, strain SWE1, stronger effect = lower value 0.992 | S. cerevisiae deletion strains, locus YJR043C, strain POL32, stronger effect = lower value 0.956 | S. cerevisiae deletion strains, locus YJR075W, strain HOC1, stronger effect = lower value 0.97 | S. cerevisiae deletion strains, locus YLR039C, strain RIC1, stronger effect = lower value 1.03 | S. cerevisiae deletion strains, locus YLR058C, strain SHM2 (second series), stronger effect = lower value 0.994 | S. cerevisiae deletion strains, locus YLR085C, strain ARP6, stronger effect = lower value 0.944 | S. cerevisiae deletion strains, locus YLR262C, strain YPT6, stronger effect = lower value 1.03 | S. cerevisiae deletion strains, locus YML094W, strain GIM5, stronger effect = lower value 0.976 | S. cerevisiae deletion strains, locus YMR219W, strain ESC1, stronger effect = lower value 0.988 | S. cerevisiae deletion strains, locus YMR263W, strain SAP30, stronger effect = lower value 0.942 | S. cerevisiae deletion strains, locus YMR307W, strain GAS1, stronger effect = lower value 0.834 | S. cerevisiae deletion strains, locus YNL153C, strain GIM3, stronger effect = lower value 1 | S. cerevisiae deletion strains, locus YNL298W, strain CLA4 (second series), stronger effect = lower value 0.983 | S. cerevisiae deletion strains, locus YNL322C, strain KRE1, stronger effect = lower value 0.987 | S. cerevisiae deletion strains, locus YNR030W, strain Alg12, stronger effect = lower value 0.995 | S. cerevisiae deletion strains, locus YOL006C, strain TOP1, stronger effect = lower value 0.924 | S. cerevisiae deletion strains, locus YPL055C, strain LGE1, stronger effect = lower value 0.968 | S. cerevisiae deletion strains, locus YPL241C, strain CIN2, stronger effect = lower value 0.976 | S. cerevisiae deletion strains, locus YPR135W, strain CTF4, stronger effect = lower value 0.858 | S. cerevisiae strains, strain wild type, stronger effect = lower value 0.954
